Compounds with a hit are over-represented: about 2.7% of the library has one in this group of screens.
INS-1E GSIS act = GLuc luminescence reporter in INS-1E cells, primary screen for activators of glucose-dependent secretion of insulin; 0.61% of 370,000 active; AID 743287; INS-1E GLuc reporter insulin secretion, 2-3 h; activation, % at 16.6 µM;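 active = lowest replicate activation of at least 40%, so every replicate reaches that level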;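 note: 0% = median of neutral control wells and 100% = median of IBMX positive control wells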
F508del corr = correctors of CFTR F508del function in bronchial epithelial cells; 0.36% of 350,000 active; activity (quench increase), % at 7.58 µM; CFBE cells, YFP halide quenching; stimulated with forskolin plus potentiator P3; % fluorescence drop versus neutral controls;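 active = mean added fluorescence quench of at least 8% versus neutral control, with both replicates also reaching 8%; inconclusive = only one of the mean or replicate conditions met; inactive = mean below 8% and not both replicates reaching 8%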;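 note: cells transiently co-express mutant CFTR-F508del with the halide-sensitive YFP; corrector assay measuring rescue of mutant channel to the surface after 24 h compound exposure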
Env fusion inh = HIV envelope-mediated fusion inhibition | HeLa-JRFL Env/CEM21 cell fusion, luciferase | inhibition, % at 12.3 µM | 1.1% of 360,000 active;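 active = mean replicate inhibition score of at least 50 and every replicate individually at or above 50; inconclusive = only one of the two criteria met; inactive = mean below 50 and not all replicates reaching 50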;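 note: 0% = plate neutral controls and 100% = maraviroc near 300 nM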
Wnt bcat act = Wnt/beta-catenin pathway activation; 1.2% of 300,000 active; Wnt/beta-catenin reporter cell assay, activator, plate reader; activation, % at 9.35 µM; AID 743398; in the data active = activation above about 30%, passing the limit was not always enough; inconclusive = no clear call, values can overlap the other calls;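 note: 0% = neutral control wells and 100% = positive control wells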
MITF TRPM1 HTS = activators of MITF-driven TRPM1 promoter activity in SK-MEL-5 cells. SK-MEL-5 TRPM1-promoter luciferase, 24 h; % of positive control, neutral wells = 0. activation, % at 12.5 µM. 0.75% of 300,000 active;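 active = mean activation of at least 80% with every replicate also reaching 80%; inconclusive = mean reaches 80% but some replicate falls short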;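 note: 0% = neutral control wells and 100% = parthenolide positive control wells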
Active calls of the source: *; ? = inconclusive; / = no result given; ! = not confirmed by another sample; [ ] = dose if it differs, or a comment.

SMILES | INS-1E GSIS act | F508del corr | Env fusion inh | Wnt bcat act | MITF TRPM1 HTS
CN(C)S(=O)(=O)c1ccc(C(=O)OCC(=O)NCc2ccccc2)cc1 | 10 | -2 | 21 | 25 | -5
CCCNC(=O)C[C@H]1C[C@H]2c3cc(NC(=O)CC4CC4)ccc3O[C@H]2[C@H](CO)O1 | 5 | -2 | / | / | /
CNC[C@@H]1Oc2ccc(NC(=O)Nc3ccc4c(c3)OCO4)cc2CC(=O)N([C@H](C)CO)C[C@H]1C | 8 | -1 | -1[16.7 µM] | / | /
CCN(C[C@H]1N[C@@](CC)(C(=O)OC)[C@H]2C(=O)N(Cc3ccccc3)C(=O)[C@@H]12)C(=O)Nc1ccc(C)cc1 | / | 6 | 56* | 7 | 6
COc1cc(/C=C/C(=O)OCC(=O)NCc2cccs2)ccc1OC(F)F | 46* | / | 3 | -2 | -4
N#CCc1ccc(NC(=O)Nc2cccc(Cl)c2)cc1 | / | / | / | / | 83*
CSc1sc(-c2ccnc(SCC(=O)C(C)(C)C)n2)c2c1C(=O)CC(C)(C)C2 | -12 | -4 | 65* | -7 | /
COc1cccc(/C=C2\SC(=S)N(CCCC(=O)NC3=NCCS3)C2=O)c1 | 4 | 0 | 13 | 6 | -12
Cc1ccc(NC(=S)NNc2ncc(C(F)(F)F)cc2Cl)cc1 | -28 | / | 3 | / | -30
COc1ccc2[nH]c(=O)c(CN(CCO)S(=O)(=O)c3c(C)ccc4nsnc34)cc2c1 | / | / | -124 | -4 | /
O=C(Nc1ccc2[nH]ncc2c1)c1cccc(F)c1 | 5 | 3 | -6 | -3 | /
COc1cccc(COc2ncnc3sccc23)c1 | 8 | 0 | 5 | 0 | -1
C[C@@H]1CN([C@@H](C)CO)C(=O)c2cc(NS(=O)(=O)c3ccccc3)ccc2O[C@H]1CN(C)S(C)(=O)=O | 5 | 0 | / | / | /
O=C(c1ccccc1)N1N=C(C(F)(F)F)CC1(O)c1ccccc1O (stereo not given) | -19 | -3 | 58* | 2 | /
C[C@@H]1CN([C@@H](C)CO)C(=O)c2cccc(NC(=O)C3CC3)c2O[C@@H]1CN(C)Cc1ccc(C(F)(F)F)cc1 | 0 | 1 | -46[16.7 µM] | / | /
CC(=O)/C(C#N)=C1\NC(=O)C(Cc2ccccc2C)S1 (stereo not given) | -13 | 11* | -17 | 4 | /
COc1cccc(C(=O)Nc2nnc(-c3ccc(OC)cc3OC)s2)c1 | 9 | -2 | -14 | -11 | /
CCCNC(=O)N(C)C[C@H]1Oc2ncc(-c3ccncc3)cc2C(=O)N([C@@H](C)CO)C[C@@H]1C | 17 | 1 | -18[16.7 µM] | / | /
Cc1ccc(-n2nc3ccc(N)cc3n2)cc1C | / | 1 | -65 | 31* | -20
COc1ccc(S(=O)(=O)Nc2ccc3c(c2)C(=O)N([C@@H](C)CO)C[C@H](C)[C@@H](CN(C)C(=O)Nc2ccc4c(c2)OCO4)O3)cc1 | 8 | -1 | 8[16.7 µM] | / | /
COc1ccc(-n2c(C)cc(/C=C3/SC(=O)N(CC(=O)N4CCOCC4)C3=O)c2C)cc1 | 24 | -2 | 13 | -1 | -1
N#Cc1ccccc1OCC(=O)NC(=O)NCc1ccco1 | -6 | 0 | -26 | 19 | 116*
C=CCn1cnc2c(nnn2-c2ccc(C)c(C)c2)c1=O | -8 | -1 | -5 | 5 | 110*
C/C=C1\COC(C(=O)NCCN2CCCC2)(C(F)(F)F)C=C1C=C1CCCCC1 (stereo not given) | / | 1 | 32 | 6 | -7
COC(=O)[C@@]1(C)[C@H]2C(=O)N(Cc3ccccc3)C(=O)[C@H]2[C@H]2CN=C(SCc3ccc(Cl)cc3)N21 | -42 | 0 | 79* | -1 | -4
SMILES | INS-1E GSIS act | F508del corr | Env fusion inh | Wnt bcat act | MITF TRPM1 HTS
Cc1cccc(-c2nsc(SCC(=O)N3CCCC3)n2)c1 | / | / | -197 | 29 | 89*
Cc1nnsc1Sc1ccccn1 | 2 | -3 | 1 | / | 8
O=c1nc(N/N=C/c2c[nH]c3ccccc23)cn[nH]1 | 8 | 2 | 48 | 41* | 57
CCNC(=O)C[C@@H]1CC[C@@H]2[C@H](COc3ccc(NC(=O)Cc4cccs4)cc3C(=O)N2C)O1 | 3 | -1 | 38[16.7 µM] | / | /
CCc1ccc(-c2cn3nc(C)c(C)nc3n2)cc1 | / | / | 76* | / | /
COc1ccc(S(=O)(=O)Nc2ccc3c(c2)C(=O)N([C@H](C)CO)C[C@H](C)[C@@H](CN(C)C(=O)Nc2ccc(F)cc2)OCCCC[C@@H](C)O3)cc1 | -3 | -3 | -20[16.7 µM] | / | /
Cc1ccc2nc(NCCCO)nc(-c3ccccc3)c2c1 | / | / | -478 | 3 | -21
COC(=O)C1=C(C)N(Cc2cccc(C(F)(F)F)c2)C(=NCC2CC2)NC1c1cccc(C(F)(F)F)c1 (stereo not given) | 420* | -1 | 7 | -28 | /
CN1CCN(c2ccc(NC(=O)C(C)(c3ccccc3)c3ccccc3)cc2)CC1 | 21 | -2 | 2 | -2 | 9
O=C(Cc1cccc2ccccc12)NCC(=O)N1CCN(CC(=O)Nc2ccc(F)cc2)CC1 | -7 | -3 | 65* | -2 | /
C[C@@H]1CN([C@H](C)CO)C(=O)c2cc(C#Cc3cccnc3)cnc2O[C@H]1CN(C)C | 18 | -1 | -29[16.7 µM] | / | /
C[C@@H]1CN([C@@H](C)CO)C(=O)c2cc(-c3ccncc3)cnc2O[C@H]1CN(C)S(=O)(=O)c1ccc(F)cc1 | 31 | 2 | / | / | /
CC1(C(=O)NS(=O)(=O)c2ccc(C#N)cc2)CCN1C(=O)C1(c2ccccc2)CCCC1 (stereo not given) | 99* | 2 | 26 | -3 | /
CC(C(=O)c1ccc(-c2ccccc2)cc1)[n+]1ccccc1 (stereo not given) | / | / | 46* | -5 | -30
C[C@H]1CN([C@@H](C)CO)C(=O)c2cc(Br)cnc2O[C@@H]1CN(C)C(=O)C1CCCCC1 | 4 | -1 | 4[16.7 µM] | / | /
COc1ccc(-c2nnc(SCC(=O)Nc3cc(C)on3)n2C)cc1OC | 65* | 1 | / | -1 | 2
CC1=C(C(=O)OCc2ccc3c(c2)OCO3)C(c2ccc(F)cc2)NC(=O)N1 (stereo not given) | -21 | / | 100* | -19 | -48
Cc1ccc(-n2sc3cc(F)ccc3c2=O)c(C)c1 | 207* | -4 | 61 | -2 | /
O=C(Nc1ccccc1)c1cn2ccccc2n1 | 10 | -1 | 35 | 17 | -2
Cc1cc(C(=O)COc2ccc(-c3nnco3)cc2)c(C)n1Cc1ccccc1 | / | / | 65* | / | /
COC(=O)c1cc(C(=O)N2CCN(c3cccc(Cl)c3)CC2)cc([N+](=O)[O-])c1 | -6 | 8.7* | -303 | -4 | -8
CC(C)CC#Cc1ccc2c(c1)O[C@H](CN(C)C(=O)CN(C)C)[C@@H](C)CN([C@@H](C)CO)S2(=O)=O | -12 | -1 | 9[16.7 µM] | / | /
CN(Cc1nc(-c2ccccc2)no1)C1CCOCC1 | / | 1 | -20 | 41* | 65
O=C(NC(=S)NCCO)c1sc2ccccc2c1Cl | -2 | -2 | -29 | 42* | 45
CO[C@@H]1CN(C)C(=O)c2cc(NS(=O)(=O)c3cn(C)cn3)ccc2OC[C@@H](C)N(Cc2ccc(C(F)(F)F)cc2)C[C@H]1C | -35 | 2 | 88*[16.7 µM] | / | /
Cc1cc(C)nc(NC(=O)/C=C/c2ccc(Cl)cc2Cl)c1 | / | / | / | / | 88*
COc1ccc(CNC(=O)COC(=O)CCC(=O)c2cccs2)cc1 | 8 | 0 | 2 | 39* | -2
C[C@@H]1CN([C@@H](C)CO)C(=O)c2cc(C#CCN(C)C)cnc2O[C@H]1CN(C)Cc1ccc(-c2ccccc2)cc1 | 13 | 9.2*! | 12[16.7 µM] | / | /
